# ChEMBL document CHEMBL3988442, “University of Dundee, Small-Polar-MMV Screening Library” (2021)
# Screen size: about 69,000 compounds; about 950 (1.4%) showed an effect of 50% or more. The entries come from a sample that favours strong results as a whole.
# Tested on: Mycobacterium tuberculosis
# Test: Cornell M. t heat shock assay; also: in the data most compounds retested in dose-response had high values
# Type: functional, organism-based
# Design: dose or concentration left out as unconfirmed
row,Compound,Percent Effect [%]
1,CCc1nnc(CN(C)c2nc(C(C)C)nc3c2cnn3C)o1,106.1
2,Cc1nc(C)n(CC2CCCN2Cc2nc3ccccc3nc2C)n1 (stereo not drawn),-3.804
3,CC[C@H]1CN2CC[C@H]1C[C@@H]2CNCc1ccc(OC)cc1,-7.267
4,O=C(c1ccoc1)N1CC[C@H]2C[C@@H](c3nnc(C4CC4)o3)O[C@@H]2C1,19.79
5,COc1ccc(OC)c(NC(=O)N2CCCC2c2ccco2)c1 (stereo not drawn),25.75
6,COc1ccc2c(c1)CN(C)C(=O)CCN2CC(O)C(C)(C)C (stereo not drawn),46.8
7,CCc1[nH]c2c(CNc3nc(C)cc(NC)n3)cc(C)cc2c1C,100.6
8,CN(CCO)C[C@@H]1CN(C2CCN(c3ccccc3Cl)CC2)C[C@@H]1CO,81.68
9,Cc1occc1C(=O)NCC(=O)NCCOc1cccc(Cl)c1,34.75
10,CCOc1nc2cccnc2n(CC(=O)NCCOC)c1=O,5.103
11,CCN1CCC(CC(=O)NCC(O)c2cccc(OC)c2)CC1 (stereo not drawn),93.38
12,COc1cc(C)sc1C(=O)NCCNc1ccccc1,57.16
13,Cc1cc(NCCc2nc(C)c[nH]2)nc(-c2ccccc2O)n1,7.352
14,Cc1oc(-c2ccc(Cl)cc2)nc1C(=O)NC1=NCCS1,105.8
15,CCNC(=O)NCc1ccccc1NS(=O)(=O)c1ccccc1,35.07
16,O=C(O)C(F)(F)F.O=C(c1ccc[nH]1)N1CCn2cc(Cn3cccn3)nc2C1,-0.1806
17,CN1CCCCc2c1nc1c(c2N)CCC1.O=C(O)c1cc([N+](=O)[O-])ccc1Cl,-19.05
18,CCc1nc(CN2CCCN(Cc3noc(C4CC4)n3)CC2)cs1,67.89
19,CN1CCOCC12CCN(C(=O)C1CCC1)CC2.O=C(O)C(F)(F)F,6.181
20,CC(=O)Nc1cc(C2CC2)nn1-c1nc(C)c(C)c(=O)[nH]1,27.84
21,COCC1CN(Cc2cnn(C)c2)Cc2nn(C)cc21.O=C(O)C(F)(F)F (stereo not drawn),-8.537
22,Cc1cccc(CN2CC[C@@H]3[C@@H]2CCN3Cc2cccs2)n1.O=C(O)C(F)(F)F.O=C(O)C(F)(F)F,-14.73
23,O=C(O)c1cccc(CN2CCCC(c3ccn[nH]3)C2)c1 (stereo not drawn),-8.776

row,Compound,Percent Effect [%]
1,O=C(NCC1CC1)Nc1cnc2cc(Cl)ccc2c1O,-11.98
2,CCC(C)S(=O)(=O)N1CCc2nc(C3CCNCC3)ncc2C1.Cl (stereo not drawn),-3.075
3,Cc1ncc2c(n1)CN(CCCc1ccccc1)CC2,3.621
4,Cc1cc2nc(C(C)C)cc(NC(C)c3nncn3C)n2n1 (stereo not drawn),6.767
5,CCc1cn[nH]c1C1CCN(c2cc(C)c3ccc(OC)cc3n2)CC1,-17.8
6,Cc1ncc2c(n1)CCCC2NC(=O)c1ccc(Cn2cccn2)cc1 (stereo not drawn),72.35
7,Cc1nc2[nH]cnc(NCCN3CCCC3)c-2n1,57.49
8,COCCOc1ccc(NC(=O)C2CC(=O)N(C)C2)cn1 (stereo not drawn),4.167
9,CCC(C)(C)NC(=O)c1ncn2c1CN(C)S(=O)(=O)c1ccccc1-2.O=C(O)C(F)(F)F,-13.28
10,COc1ccc(NC(=O)NC(C)Cn2cccn2)cn1 (stereo not drawn),0.2337
11,O=C(O)C(F)(F)F.O=C(c1ccncc1F)N1CCc2onc(COc3cccnc3)c2C1,2.972
12,Cc1cc(C)n(CC2CCCCN2CC(=O)Nc2nnc(C)s2)n1 (stereo not drawn),10.12
13,COCC(C)N1CCc2onc(-c3ccc(C(F)(F)F)cc3)c2C1 (stereo not drawn),16.68
14,CCc1noc(CS(=O)(=O)Cc2nc(Cc3ccccc3)no2)n1,-8.996
15,O=C(c1cc(COc2ccc3c(c2)OCO3)[nH]n1)N1CCOCC1,27.44
16,CN(C)CCN(C)C(=O)Cn1cccc2cc(-c3ccc(F)cc3)nc1-2,93.82
17,Cc1ccccc1NC(=O)c1cncc(C2CCNCC2)n1.Cl,27.66
18,CC(=O)N1C[C@@H]2CC[C@H](C1)N(S(=O)(=O)c1ccccc1Cl)C2,-21.33
19,O=C(O)C(F)(F)F.O=C(O)C(F)(F)F.O=C(O)C(F)(F)F.O=C1CO[C@@H]2CN(Cc3ccncc3)C[C@H]2N1Cc1ccncc1,-33.4
20,COCC(=O)N1CCCC(C)(c2nncn2C)C1 (stereo not drawn),11.29
21,CCCS(=O)(=O)N1CCCC(c2nc(-c3ccccc3)c[nH]2)C1 (stereo not drawn),97.89
22,Cc1cc(C)c(N(CC(O)CNCc2ccco2)S(C)(=O)=O)c(C)c1.O=C(O)c1ccccc1 (stereo not drawn),18.07
23,CC(=O)N1CCCC(c2cccc(-n3ccnc3)n2)C1 (stereo not drawn),-20.38

row,Compound,Percent Effect [%]
1,CC(=O)NCC(=O)N1Cc2nccn2CC(COc2cccnc2)C1.O=C(O)C(F)(F)F (stereo not drawn),-35.06
2,O=C(O)C(F)(F)F.c1coc(CN2CCC3(CC2)COC(COCC2CC2)C3)c1 (stereo not drawn),-19.69
3,Cc1cccc(CN2C[C@@H]3OCCN(CC(=O)N(C)C)[C@@H]3C2)c1.O=C(O)C(F)(F)F,42.49
4,Cc1ccc(CN2CCC3(CCC(C(=O)N(C)C)O3)CC2)o1.O=C(O)C(F)(F)F (stereo not drawn),-7.412
5,CCN1CCn2c(C)cnc2C12CCN(C(=O)COC)CC2.O=C(O)C(F)(F)F.O=C(O)C(F)(F)F,-13.45
6,CCO[C@H]1COC[C@@H]1NC(=O)c1c[nH]nc1C1CCCCC1,-8.48
7,Cn1nccc1-c1nnn2c1COCC(CNCC1CC1)C2.O=C(O)C(F)(F)F.O=C(O)C(F)(F)F (stereo not drawn),30.33
8,C[C@H]1CN2C[C@H](O)CC2CN1Cc1ccc2nccnc2c1.Cl (stereo partly drawn),2.113
9,Oc1ccccc1N1CCN(c2ncnc3sc4c(c23)CCNC4)CC1,-21.81
10,CN(Cc1ccnc2ccccc12)C1CCS(=O)(=O)C1.O=C(O)CC(O)(CC(=O)O)C(=O)O (stereo not drawn),6.818
11,COc1cccc(CN2CCCC2c2ccc[nH]2)c1 (stereo not drawn),-7.682
12,O=C([C@@H]1CCCO1)N1CCOCC2(CCN(Cc3cccnc3)C2)C1 (stereo partly drawn),51.35
13,Fc1ccc(CN2C[C@@H](OCc3ccccn3)[C@H]3COC[C@H]32)cc1.O=C(O)C(F)(F)F.O=C(O)C(F)(F)F,25.12
14,CN1CCCCC1c1ncc2c(n1)CCN(Cc1ccc(Cl)c(F)c1)C2 (stereo not drawn),103.7
15,COc1ccc(CN2CC[C@H]3[C@H]2CCN3C(=O)c2cnn(C)c2)cc1.O=C(O)C(F)(F)F,1.435
16,Cc1cc(C)n(CC2CCCN2CC(=O)Nc2nncs2)n1 (stereo not drawn),-43.1
17,N#Cc1cccc(OC23CCCN(CC2)C3)c1 (stereo not drawn),-19.96
18,O=C1CC(NCc2ncc[nH]2)CN1CCc1cccc(Cl)c1 (stereo not drawn),14
19,N#CC1=C(N)Nn2c(nnc2-c2ccccc2Br)S1,-17.22
20,CN(C)Cc1cncc2c1CCN(Cc1ccoc1)C2.Cl.Cl.Cl,-10.16
21,CCc1nc(CN2CCCN(C(=O)c3cn[nH]c3CC)CC2)cs1,52.06
22,COCCNC1(c2ccc(Cl)cc2)CCOCC1,20.91
